From PubChem BioAssay
USP30 inh – blocks human USP30 ubiquitin-rhodamine cleavage; Q70CQ3; purified USP30, Ub-rhodamine cleavage fluorescence; inhibition, % at 25 µM; 47,000 tested, 5.3% active; AID 1645860
USP17 block – blocks human USP17 ubiquitin-rhodamine cleavage | purified USP17, Ub-rhodamine cleavage fluorescence, 3 h | inhibition, % at 50 µM | AID 1645855 | A8MUK1 | 47,000 tested, 6.5% active
USP7 inh – human USP7 deubiquitinase inhibition | purified USP7, Ub-rhodamine cleavage fluorescence | inhibition, % at 20 µM | 47,000 tested, 0.3% active
USP10 block – human USP10 deubiquitinase inhibition; inhibition, % at 20 µM; 47,000 tested, 1.1% active; purified USP10, Ub-rhodamine fluorescence, 60 min; Q14694
USP8 inh – inhibitors of human USP8 deubiquitinase; inhibition, % at 20 µM; P40818; purified USP8, Ub-rhodamine cleavage fluorescence, 30 min; AID 1645853; 47,000 tested, 4.2% active
USP28 block – blocks human USP28 ubiquitin-rhodamine cleavage | Q96RU2 | purified USP28, Ub-rhodamine cleavage fluorescence, 30 min | 47,000 tested, 3% active | AID 1645857 | inhibition, % at 25 µM
* marks the source's active call; other numbers are inactive results. Only some compounds are listed: those with a hit (about 13% of all), similar ones and a draw of the others. Cut-off read from the data, not from the text of the source: active = inhibition above about 30%; inactive = the rest.

Results for COc1ccccc1C(=O)N1CCN(C(=O)c2cc3ccccc3[nH]2)CC1 ?
USP30 inh: 4.1; USP17 block: -8.0; USP7 inh: -10.0; USP10 block: 0.8; USP8 inh: -0.9; USP28 block: -0.5

How did O=C(/C=C/c1ccc(OCc2cccc(Cl)c2)cc1)NC1CCCC1 do in these assays?
USP30 inh: 21.6; USP17 block: 35.9*; USP7 inh: 10.5; USP10 block: 2.2; USP8 inh: 15.9; USP28 block: 13.9

Results for COc1cc2c(cc1OC)-c1cc(Oc3ccc4cccnc4c3)nc(=O)n1CC2 ?
USP30 inh: -38.0; USP17 block: 49.2*; USP7 inh: -11.7; USP10 block: -10.0; USP8 inh: 35.5*; USP28 block: 4.7

Results for O=C(Cc1ccc([N+](=O)[O-])cc1)Nc1ccc(N2CCCCC2)cc1 ?
USP30 inh: -17.0; USP17 block: -26.0; USP7 inh: -1.0; USP10 block: 3.3; USP8 inh: -75.1; USP28 block: -9.4

How did CC(=O)Nc1ccc(C(=O)/C=C2\NCCc3cc4c(cc32)OCCCO4)cc1 do in these assays?
USP30 inh: -271.7; USP17 block: -141.0; USP7 inh: -11.2; USP10 block: -6.1; USP8 inh: 44.5*; USP28 block: -72.8

Results for CCc1nc2cc(NC(=O)c3cccc(N4CCCC4=O)c3)ccc2n1C ?
USP30 inh: -50.5; USP17 block: -8.4; USP7 inh: 11.4; USP10 block: -0.1; USP8 inh: -12.0; USP28 block: 61.8*

What do the screens show for `CCOc1cc2[nH]c(=O)n(CC3CCC(C(=O)NCCc4c[nH]c5ccccc45)CC3)c(=O)c2cc1OCC` (centres undefined)?
USP30 inh: 37.0*; USP17 block: 22.6; USP7 inh: 1.1; USP10 block: 18.9; USP8 inh: -10.0; USP28 block: -6.1

What do the screens show for `COCCCNC(=O)c1ccc(Cn2c(=O)c3ccccc3n(CC(=O)NCc3ccco3)c2=O)cc1`?
USP30 inh: -5.4; USP17 block: -33.8; USP7 inh: -2.2; USP10 block: -2.1; USP8 inh: -22.3; USP28 block: -3.2

How did Cc1cc(N2CCN(c3ccc([N+](=O)[O-])cc3)CC2)nc2cc3c(cc12)CCC3 do in these assays?
USP30 inh: 21.1; USP17 block: 30.3*; USP7 inh: 8.7; USP10 block: 0.8; USP8 inh: -6.9; USP28 block: 11.0

Results for COc1ccccc1CNC(=O)c1noc2c1CCc1sccc1-2 ?
USP30 inh: 30.1*; USP17 block: 26.1; USP7 inh: -1.9; USP10 block: 6.1; USP8 inh: 4.9; USP28 block: 28.9

How did O=S(=O)(c1ccc(Cl)cc1)N(Cc1ccccc1)Cc1nnnn1-c1ccccc1 do in these assays?
USP30 inh: 30.1*; USP17 block: 12.2; USP7 inh: 12.1; USP10 block: 5.6; USP8 inh: 21.4; USP28 block: 20.2

Results for COc1ccc(CNc2ncc(C(=O)Nc3ccc(F)cc3)c(C)n2)cc1 ?
USP30 inh: -205.6; USP17 block: -24.6; USP7 inh: -32.3; USP10 block: -11.3; USP8 inh: -25.6; USP28 block: -48.1

What do the screens show for `O=C(Cn1cc(NC(=O)c2ccc3nc[nH]c3c2)cn1)NC1CCCC1`?
USP30 inh: -1.7; USP17 block: 2.0; USP7 inh: 1.1; USP10 block: -5.0; USP8 inh: -27.1; USP28 block: 1.2

Results for COc1ccccc1C(=O)Nc1c(C(=O)N2CCOCC2)oc2ccccc12 ?
USP30 inh: 3.4; USP17 block: -5.2; USP7 inh: -22.8; USP10 block: 0.0; USP8 inh: 0.6; USP28 block: -12.3

How did COc1ccc(NC(=O)c2ccc(N3C(=O)N4CCc5c([nH]c6ccc(OC)cc56)[C@@]4(C)C3=O)cc2)cc1 do in these assays?
USP30 inh: 17.9; USP17 block: 22.6; USP7 inh: 8.9; USP10 block: 2.4; USP8 inh: 30.9*; USP28 block: 17.3

How did O=C(c1ccc(F)cc1Cl)N(c1ccccn1)C1CCCCC1 do in these assays?
USP30 inh: 26.6; USP7 inh: -13.8; USP10 block: 4.9; USP8 inh: 17.0; USP28 block: 11.8

Results for O=C(CCc1ccccc1F)NC1CCCc2ccccc21 (centres undefined) ?
USP30 inh: -8.7; USP17 block: -7.6; USP7 inh: -19.6; USP10 block: 0.6; USP8 inh: -2.5; USP28 block: -3.0
